Experiments:
Assay in all cases: PBM binding z-score (relative to random genomic background probes); higher = stronger binding; sequences stand for … in GC…GCGATTGACAGCGTAGAATGAAGG
[1] = system: PPARg:RXRa DBDmut IVT, anti-RXR (DBD mutation: RXRa K156A/R161A, NR concentration 270 nM, RXRa partner concentration 90 nM)
Outline: (§1)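 Scanned fluorescence from custom Agilent 4×180K protein-binding microarrays was regression-normalized. Binding z-scores use random background probes as reference. Ligand-free nuclear receptor dimers were incubated on the arrays for 1 h and detected with antibodies against each partner (one per run).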

[2] = system: PPARg:RXRa IVT, anti-PPARg (NR concentration 270 nM, RXRa partner concentration 90 nM)
Outline: as §1

[3] = system: PPARg DBDmut:RXRa IVT, anti-PPARg (DBD mutation: PPARg1 K132A/R137A, NR concentration 270 nM, RXRa partner concentration 90 nM)
Outline: as §1

[4] = system: PPARg DBDmut IVT, anti-PPARg (DBD mutation: PPARg1 K132A/R137A, NR concentration 270 nM)
Outline: as §1

[5] = system: PPARg homodimer (NR concentration 180 nM)
Outline: as §1

[6] = system: PXR:RXRa (NR concentration 270 nM, RXRa partner concentration 90 nM)
Outline: as §1

[7] = system: PXR homodimer (NR concentration 270 nM)
Outline: as §1

[8] = system: RARa:RXR (NR concentration 270 nM, RXRa partner concentration 90 nM)
Outline: as §1

[9] = system: RARa homodimer (NR concentration 270 nM)
Outline: as §1

[10] = system: RARb:RXRa (NR concentration 270 nM, RXRa partner concentration 90 nM)
Outline: as §1

[11] = system: RARb homodimer (NR concentration 270 nM)
Outline: as §1

[12] = system: RARg:RXRa (NR concentration 270 nM, RXRa partner concentration 90 nM)
Outline: as §1

[13] = system: RARg homodimer (NR concentration 270 nM)
Outline: as §1

[14] = system: RXRa DBDmut IVT, anti-RXR (DBD mutation: RXRa K156A/R161A, NR concentration 90 nM)
Outline: as §1

[15] = system: RXRa homodimer (NR concentration 180 nM)
Outline: as §1

[16] = system: THRa:RXRa (NR concentration 90 nM, RXRa partner concentration 90 nM)
Outline: as §1

[17] = system: THRa homodimer (NR concentration 90 nM)
Outline: as §1

[18] = system: VDR homodimer (NR concentration 270 nM)
Outline: as §1

Sequence | PBM binding z-score [1] | PBM binding z-score [2] | PBM binding z-score [3] | PBM binding z-score [4] | PBM binding z-score [5] | PBM binding z-score [6] | PBM binding z-score [7] | PBM binding z-score [8] | PBM binding z-score [9] | PBM binding z-score [10] | PBM binding z-score [11] | PBM binding z-score [12] | PBM binding z-score [13] | PBM binding z-score [14] | PBM binding z-score [15] | PBM binding z-score [16] | PBM binding z-score [17] | PBM binding z-score [18]
CCTTACGGGTCACTCCCGGTTATAGCATCGGAGT | 2.29 | 3.2 | -0.351 | 0.418 | 2.11 | 3.32 | 0.36 | 3.34 | 1.06 | 3.65 | 2.94 | 4.42 | 4.31 | 1.43 | 4.33 | 3.71 | 0.272 | 1.14
GGAACGAGGGCATTCGAGTGGATAGCATGGCGAT | 2.7 | 1.91 | 0.297 | -0.551 | -0.225 | 0.6 | -0.278 | 0.17 | -0.0575 | 1.74 | 0.402 | 0.904 | 1.23 | 2.83 | 0.651 | 1.69 | -0.704 | 1.87
ATTAGCAGGCCAAGTTTGGGTCACTCAAACAAAG | 0.708 | 1.31 | -0.0201 | -0.208 | 0.531 | 0.924 | 0.144 | 1.97 | -0.273 | 1.83 | 2.04 | 2.39 | 1.91 | 0.00898 | 0.882 | 2.69 | 0.986 | 0.34
ACAGACAGGTGAGTGAAGATAACTCAGCTGGACG | 0.148 | 0.126 | 0.243 | 0.332 | -0.119 | -0.523 | -0.597 | -0.226 | 0.147 | 0.137 | -0.405 | 0.185 | 0.475 | -0.658 | 0.111 | -0.344 | -0.684 | -0.624
CAAACTAGGTCAAGGTCAATGTCGGTTTGTGCCA | 8.55 | 8.45 | 5.91 | 4.78 | 4.97 | 4.89 | 2.16 | 4.96 | 2.18 | 5.03 | 5.09 | 5.85 | 6.81 | 2.94 | 5.18 | 4.41 | 3.82 | 4.11
CCTACTGGTCCATCAGGTCATTGATATCAACGTT | 0.344 | 1.32 | 0.234 | 0.596 | 1.48 | 1.99 | 1.32 | 2.05 | 0.854 | 1.87 | 2.5 | 1.6 | 1.47 | 1.04 | 1.28 | 3.41 | 3.29 | 2.02
CGTGCAAGGTCATAGGAGGTCAGTGAAGACAGAT | 3.54 | 4.74 | 1.77 | -0.0772 | 4.07 | 7.21 | 4.19 | 6.63 | 2 | 5.41 | 5.38 | 7.04 | 7.51 | 4.08 | 7.22 | 5.44 | 2.87 | 4.63
CATCCTAGGTCAGGGCCAGTATAGGAGGAACGTT | 3.29 | 3.82 | 0.575 | -0.518 | 1.36 | 0.842 | -0.294 | 1.65 | 0.477 | 3.65 | 2.73 | 3.24 | 4.12 | 0.0171 | 2.22 | 2.52 | 0.878 | 0.11
GCTCGGAGGACAAGCTCAGAGCTTTGTCCGTAGA | -0.93 | -0.339 | -0.667 | -0.738 | -0.886 | -0.742 | -0.896 | -0.828 | -1.84 | 0.862 | -0.256 | -0.416 | 0.0982 | -0.613 | -1.03 | 0.34 | -0.504 | -0.467
GCTATTAGTTGAAGGGGCAACCGAATGATTCTCG | 0.421 | -0.0967 | -0.209 | 0.191 | 1.03 | -0.209 | -0.028 | 0.0521 | 0.778 | 0.759 | 0.855 | 0.206 | 0.529 | 0.928 | 0.206 | 0.0187 | -0.194 | 0.212
TCTTGTAGATCAGCAGGTTATGAAAGCTGGCCAA | 1.43 | 0.523 | -0.144 | 0.592 | -0.672 | 0.11 | -0.253 | 0.383 | -0.663 | 0.164 | -0.0555 | -0.168 | -0.428 | 0.64 | 0.311 | 0.276 | -0.466 | -0.405
GATACAGGGTCAGCTAAAGGCCAGAGTATGGAAA | 1.25 | 2.78 | 0.576 | -0.417 | 2.2 | 2.68 | -0.205 | 4.25 | 0.412 | 4.26 | 3.61 | 6.61 | 5.01 | 0.751 | 4.45 | 3.02 | 0.329 | 0.806
AGCACGAGGGCACGCTGAGTTGATAGCAGAGTAG | 2.09 | 2.17 | 0.0423 | -0.669 | 0.0355 | 1.32 | 0.313 | 0.919 | -0.335 | 2.59 | 1.33 | 1.97 | 2.42 | 1.87 | 1.52 | 2.05 | 0.103 | 0.992
CAAACTAGGTCAAGGTCAAAGTTGGTTTGTGCCA | 8.46 | 8.73 | 4.69 | 4.12 | 4.93 | 5.28 | 2.75 | 5.45 | 1.94 | 5.19 | 5.15 | 6.1 | 6.67 | 3.1 | 6.01 | 4.39 | 3.85 | 4.14
